This passage reports outcome and AC50 results from PubChem BioAssay (EPA / NIEHS).

Active and inactive are the calls of the source. The calls were made as follows: active = hit-call score of the fitted dose curve at least 0.9, where 1 is the maximum; inactive = score below 0.9.

Assay [1] can be described thus: ATG_DR4_LXR_CIS: Attagene CIS-FACTORIAL HepG2 Assay for human Liver X Receptor (LXR), DR4 submotif (AID 2282929). The settings on record: HepG2 Attagene DR4 cis-reporter, mRNA transcription; actives raise or lower the signal. The gist of the method: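 Endogenous factor activity at a DR4 cis-element is read as reporter mRNA in transiently transfected HepG2 cells. Exposure lasts 24 h; transcripts are amplified, fluorescently labelled and sized by capillary electrophoresis, with DMSO as baseline.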

The target in assay [2] is Aryl hydrocarbon receptor (Homo sapiens) (UniProt P35869). Briefly: ATG_Ahr_CIS: Attagene CIS-FACTORIAL HepG2 Assay for human Aryl Hydrocarbon Receptor (Ahr) (AID 2282930). The settings on record: HepG2 AhR cis-factorial reporter transcription; actives raise or lower the signal. A digest of the protocol: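 Following 24 h of chemical dosing, transfected HepG2 liver cells with cis-driven reporter units were lysed for RNA; reporter mRNA was quantified via RT-PCR and capillary electrophoresis, and responses fitted bidirectionally from DMSO.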

The nature of assay [3]: ATG_AP_1_CIS: Attagene CIS-FACTORIAL HepG2 Assay for human Activator Protein 1 (AP-1) (AID 2282931). The settings on record: HepG2 Attagene cis-factorial AP-1 reporter mRNA; actives raise or lower the signal. A digest of the protocol: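 Fluorescence of labelled PCR fragments separated by capillary electrophoresis gives reporter mRNA levels. HepG2 with transfected cis-regulated reporter units, 24 h exposure; DMSO serves as baseline for bidirectional curve fits.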

Assay [4] in a line: ATG_AP_2_CIS: Attagene CIS-FACTORIAL HepG2 Assay for human Activator Protein 2 (AP-2) (AID 2282932). The settings on record: HepG2 AP-2 cis-reporter, Attagene transcription factor profiling; actives raise or lower the signal. A digest of the protocol: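 Cells (HepG2) transfected with promoter-driven reporter constructs, treated 24 h. Total RNA reverse-transcribed, reporter cDNA PCR-amplified, FAM-labelled by primer extension, digested, resolved by capillary electrophoresis. Activity fitted both directions versus DMSO.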

Assay [5] is described as follows: ATG_BRE_CIS: Attagene CIS-FACTORIAL HepG2 Assay for human Bone Morphogenetic Protein (BMP) Response Element (BRE) (AID 2282933). The settings on record: HepG2 BMP response element reporter, Attagene transcription factor profiling; actives raise or lower the signal. The gist of the method: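 HepG2 cells transiently transfected with multiplexed cis-element reporter units were dosed with chemical for 24 h. Reporter mRNA was measured by RT-PCR with fluorescent labelling, HpaI digestion and capillary electrophoresis; bidirectional fitting relative to DMSO.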

Assay [6] has as its target Transcription factor E2F1 (Homo sapiens) (UniProt Q01094). Kind of assay: ATG_E2F_CIS: Attagene CIS-FACTORIAL HepG2 Assay for human E2F Transcription Factor 1 (AID 2282935). The settings on record: HepG2 Attagene cis-reporter, E2F reporter RNA transcripts; actives raise or lower the signal. A digest of the protocol:
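First, HepG2 cells were transfected with reporter transcription units. Next, they were dosed for 24 h. Then RNA was isolated, converted to cDNA, PCR-amplified, FAM-labeled, HpaI-digested and analyzed by capillary electrophoresis.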

Assay [7] in a line: ATG_E_Box_CIS: Attagene CIS-FACTORIAL HepG2 Assay for human Enhancer Box (E-box) (AID 2282936). The settings on record: HepG2 E-box cis-reporter transcription, actives raise or lower the signal. The gist of the method:
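Endogenous transcription factor activity was sensed in human HepG2 liver cells through transfected cis-promoter reporter units. After 24 h of dosing, total RNA was reverse-transcribed and reporter cDNA resolved by capillary electrophoresis.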

Assay [8] can be described thus: ATG_M_61_CIS: Attagene CIS-FACTORIAL HepG2 Assay for M61 Transcription Factor (Internal Marker) (AID 2282937). The settings on record: HepG2 Attagene CIS-FACTORIAL M61 internal marker reporter; actives raise or lower the signal. The gist of the method: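 This endpoint serves as an internal background control within a multiplexed HepG2 cis-reporter panel. Cells are exposed for 24 h; reporter mRNA is amplified, fluorescently labelled and sized by capillary electrophoresis, with DMSO as negative control.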

The nature of assay [9]: ATG_ERE_CIS: Attagene CIS-FACTORIAL HepG2 Assay for Estrogen Response Element (ERE) (AID 2282940). The settings on record: HepG2 ERE cis-reporter, Attagene RNA transcript; actives raise or lower the signal. The gist of the method: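 HepG2 cells transiently transfected with cis-promoter-driven multiplexed reporter transcription units report endogenous TF activity. After 24 h compound exposure, reporter mRNA is quantified by RT-PCR with capillary electrophoresis fluorescence; bidirectional fitting versus DMSO baseline.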

Assay [10] can be described thus: ATG_Ets_CIS: Attagene CIS-FACTORIAL HepG2 Assay for human Erythroblast Transformation Specific (ETS) (AID 2282941). The settings on record: HepG2 ETS cis-reporter transcription, actives raise or lower the signal. The gist of the method:
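Bidirectional fit versus DMSO of reporter mRNA signal, detected by RT-PCR and capillary electrophoresis in HepG2 cells transiently transfected with cis-element reporters and dosed 24 h.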

The target of assay [11] is Hepatocyte nuclear factor 3-beta (Homo sapiens) (UniProt Q9Y261). Kind of assay: ATG_FoxA2_CIS: Attagene CIS-FACTORIAL HepG2 Assay for human Forkhead box A2 (FOXA2) (AID 2282942). The settings on record: HepG2 cis-reporter transcription factor activity, 24 h; actives raise or lower the signal. A digest of the protocol:
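Cells: HepG2, transient multiplex reporter transfection. Exposure 24 h. Detection: reporter-specific RT-PCR, fluorescent labelling, restriction digest, capillary electrophoresis. Analysis: bidirectional curve fit, DMSO as negative control.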

Assay [12] in a line: ATG_FoxO_CIS: Attagene CIS-FACTORIAL HepG2 Assay for human Forkhead box O (FoxO) (AID 2282943). The settings on record: HepG2 Attagene cis-reporter, FoxO element, mRNA; actives raise or lower the signal. The gist of the method:
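24 h chemical exposure, HepG2 with transient cis-MRTU transfection. RNA extraction, oligo(dT) RT, reporter-specific PCR, primer-extension labelling, HpaI digestion, CE fragment analysis; bidirectional fit, DMSO baseline.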

Assay [13] in a line: ATG_GATA_CIS: Attagene CIS-FACTORIAL HepG2 Assay for human GATA Binding Protein (AID 2282944). The settings on record: HepG2 GATA cis-element reporter, Attagene multiplex mRNA; actives raise or lower the signal. A digest of the protocol:
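HepG2 cells transiently transfected with multiplexed cis-element reporter units reflecting endogenous transcription factor activity; reporter mRNA measured after 24 h dosing by RT-PCR, 6-FAM labeling, HpaI digestion and capillary electrophoresis. Bidirectional fitting versus DMSO baseline.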

Assay [14] in a line: ATG_GLI_CIS: Attagene CIS-FACTORIAL HepG2 Assay for human Zinc Finger Protein GLI1 (AID 2282945). The settings on record: HepG2, Attagene cis-factorial reporter mRNA, GLI element; actives raise or lower the signal. A digest of the protocol: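 HepG2 cells transiently transfected with cis-promoter multiplexed reporter units report endogenous transcription factor activity. After 24 h chemical exposure, reporter mRNA was quantified by RT-PCR, 6-FAM labelling, HpaI digestion and capillary electrophoresis, with bidirectional fitting against DMSO.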

Assay [15] addresses Bile acid receptor (Homo sapiens) (UniProt Q96RI1). Briefly: ATG_IR1_CIS: Attagene CIS-FACTORIAL HepG2 Assay for human Nuclear Receptor Subfamily 1 Group H Member 4 (NR1H4), IR1 submotif (AID 2282946). The settings on record: IR1 reporter transcription, actives raise or lower the signal. The gist of the method:
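Readout: reporter transcript levels by RT-PCR with fluorescent capillary electrophoresis, from HepG2 cells transiently transfected with multiplexed cis-regulated reporters and dosed 24 h. Gain- or loss-of-signal fitted versus DMSO negative control.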

The nature of assay [16]: ATG_GRE_CIS: Attagene CIS-FACTORIAL HepG2 Assay for human Glucocorticoid Response Elements (GRE) (AID 2282947). The settings on record: HepG2 GRE cis-reporter, Attagene multiplex mRNA; actives raise or lower the signal. The gist of the method: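 Cells (HepG2) bearing transfected cis-promoter reporter transcription units were treated with chemical for 24 hours. Reporter mRNA was measured via RT-PCR with capillary electrophoresis, and activity was fitted in both directions relative to DMSO.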

Assay [17] in a line: ATG_ISRE_CIS: Attagene CIS-FACTORIAL HepG2 Assay for human Interferon Regulatory Factor 1 (IRF1) binding to an Interferon-Stimulated Response Element (ISRE) (AID 2282948). The settings on record: HepG2 ISRE cis-reporter (Attagene), mRNA transcription readout; actives raise or lower the signal. The gist of the method:
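Uses HepG2 liver cells transfected with cis-regulated reporters and measures mRNA 24 h post-dosing through RT-PCR, primer-extension labelling and capillary electrophoresis, with DMSO as negative control.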

Assay [18] is described as follows: ATG_EGR_CIS: Attagene CIS-FACTORIAL HepG2 Assay for human Early Growth Response 1 (EGR1) (AID 2282938). The settings on record: HepG2 Attagene CIS-FACTORIAL EGR reporter mRNA; actives raise or lower the signal. A digest of the protocol:
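HepG2, transient MRTU transfection (cis promoters), 24 h compound. RNA → RT (oligo-dT) → PCR → 6-FAM labelling → HpaI cut → CE fluorescence. Bidirectional fit, DMSO baseline.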

Assay [19] deals with Retinoic acid receptor alpha (Homo sapiens) (UniProt P10276). Briefly: ATG_DR5_RAR_CIS: Attagene CIS-FACTORIAL HepG2 Assay for human Retinoic Acid Receptor Alpha (RARE), DR5 submotif (AID 2282934). The settings on record: HepG2 Attagene cis-factorial RARE DR5 reporter, mRNA; actives raise or lower the signal. The gist of the method:
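Transfected HepG2 reporter cells are exposed to chemicals for 24 h. Then RNA is extracted and the DR5 element reporter transcript is measured by RT-PCR and capillary electrophoresis, with bidirectional curve fitting relative to DMSO.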

Assay [20] is described as follows: ATG_M_19_CIS: Attagene CIS-FACTORIAL HepG2 Assay for M19 Transcription Factor (Internal Marker) (AID 2282939). The settings on record: HepG2 Attagene CIS-FACTORIAL M19 internal marker reporter; actives raise or lower the signal. A digest of the protocol: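 HepG2 cells transiently transfected with cis-regulated multiple reporter transcription units were dosed for 24 h; reporter mRNA was quantified by RT-PCR, 6-FAM primer-extension labelling, HpaI digestion and capillary electrophoresis, with bidirectional fitting against DMSO baseline.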

Aryl hydrocarbon receptor (Homo sapiens), sequence (P35869 whole entry, looked up): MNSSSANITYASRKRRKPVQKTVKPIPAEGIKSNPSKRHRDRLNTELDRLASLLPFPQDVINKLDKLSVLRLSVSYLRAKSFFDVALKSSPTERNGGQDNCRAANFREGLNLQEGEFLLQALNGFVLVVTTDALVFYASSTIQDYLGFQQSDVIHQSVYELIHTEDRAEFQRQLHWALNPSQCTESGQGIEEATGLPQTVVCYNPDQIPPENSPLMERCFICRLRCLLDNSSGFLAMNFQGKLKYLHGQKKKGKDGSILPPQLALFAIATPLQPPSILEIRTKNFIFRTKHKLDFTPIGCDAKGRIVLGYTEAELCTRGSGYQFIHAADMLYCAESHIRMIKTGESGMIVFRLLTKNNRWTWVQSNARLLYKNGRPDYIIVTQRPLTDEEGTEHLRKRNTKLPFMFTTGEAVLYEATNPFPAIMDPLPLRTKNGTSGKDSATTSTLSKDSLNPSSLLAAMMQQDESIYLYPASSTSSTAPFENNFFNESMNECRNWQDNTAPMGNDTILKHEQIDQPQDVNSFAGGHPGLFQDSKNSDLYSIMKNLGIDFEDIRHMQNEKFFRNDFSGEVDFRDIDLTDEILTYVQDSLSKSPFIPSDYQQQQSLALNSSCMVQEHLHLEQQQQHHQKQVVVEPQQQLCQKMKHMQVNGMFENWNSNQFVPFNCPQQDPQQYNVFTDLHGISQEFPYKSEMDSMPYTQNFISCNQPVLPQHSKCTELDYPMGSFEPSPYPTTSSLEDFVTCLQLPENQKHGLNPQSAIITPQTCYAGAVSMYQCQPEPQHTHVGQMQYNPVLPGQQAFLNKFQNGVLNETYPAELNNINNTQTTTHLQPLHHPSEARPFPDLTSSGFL
Hepatocyte nuclear factor 3-beta (Homo sapiens), sequence (Q9Y261 whole entry, looked up): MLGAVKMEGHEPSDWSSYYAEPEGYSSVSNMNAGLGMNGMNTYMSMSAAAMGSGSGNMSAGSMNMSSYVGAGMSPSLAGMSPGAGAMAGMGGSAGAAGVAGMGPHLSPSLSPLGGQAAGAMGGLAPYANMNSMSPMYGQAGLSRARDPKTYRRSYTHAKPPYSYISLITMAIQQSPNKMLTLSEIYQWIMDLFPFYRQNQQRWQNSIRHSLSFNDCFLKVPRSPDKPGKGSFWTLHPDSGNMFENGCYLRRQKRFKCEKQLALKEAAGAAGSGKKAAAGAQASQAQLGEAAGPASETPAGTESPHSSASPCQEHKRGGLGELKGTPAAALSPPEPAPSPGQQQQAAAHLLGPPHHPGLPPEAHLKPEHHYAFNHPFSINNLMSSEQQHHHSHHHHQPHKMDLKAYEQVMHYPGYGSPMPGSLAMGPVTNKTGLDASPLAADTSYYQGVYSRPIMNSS
Transcription factor E2F1 (Homo sapiens), sequence (Q01094 whole entry, looked up): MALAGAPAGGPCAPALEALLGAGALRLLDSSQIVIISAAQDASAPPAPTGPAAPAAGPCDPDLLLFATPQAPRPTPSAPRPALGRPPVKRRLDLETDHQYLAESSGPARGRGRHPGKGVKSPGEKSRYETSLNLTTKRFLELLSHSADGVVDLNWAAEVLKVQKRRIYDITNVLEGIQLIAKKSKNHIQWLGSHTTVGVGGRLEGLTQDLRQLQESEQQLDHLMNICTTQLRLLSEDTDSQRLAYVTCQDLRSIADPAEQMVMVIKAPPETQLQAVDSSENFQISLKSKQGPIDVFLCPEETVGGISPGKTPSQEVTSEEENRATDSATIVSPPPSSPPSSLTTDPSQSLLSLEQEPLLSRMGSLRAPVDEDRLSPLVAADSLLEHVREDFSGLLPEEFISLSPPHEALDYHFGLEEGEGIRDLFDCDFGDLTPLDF
Bile acid receptor (Homo sapiens), sequence (Q96RI1 whole entry, looked up): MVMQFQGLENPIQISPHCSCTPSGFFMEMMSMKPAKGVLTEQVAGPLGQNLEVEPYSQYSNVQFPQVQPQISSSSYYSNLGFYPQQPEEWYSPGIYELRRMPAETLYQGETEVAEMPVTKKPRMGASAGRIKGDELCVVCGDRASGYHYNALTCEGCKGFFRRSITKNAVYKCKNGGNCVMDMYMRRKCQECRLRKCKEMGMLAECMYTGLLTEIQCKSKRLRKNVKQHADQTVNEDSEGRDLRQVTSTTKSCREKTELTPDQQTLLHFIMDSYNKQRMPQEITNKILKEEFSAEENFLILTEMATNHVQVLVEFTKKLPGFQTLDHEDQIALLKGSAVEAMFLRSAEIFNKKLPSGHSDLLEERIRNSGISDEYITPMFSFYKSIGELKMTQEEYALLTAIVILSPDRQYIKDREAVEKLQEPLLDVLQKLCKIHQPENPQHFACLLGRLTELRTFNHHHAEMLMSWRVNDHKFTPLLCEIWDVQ
Retinoic acid receptor alpha (Homo sapiens), sequence (P10276 whole entry, looked up): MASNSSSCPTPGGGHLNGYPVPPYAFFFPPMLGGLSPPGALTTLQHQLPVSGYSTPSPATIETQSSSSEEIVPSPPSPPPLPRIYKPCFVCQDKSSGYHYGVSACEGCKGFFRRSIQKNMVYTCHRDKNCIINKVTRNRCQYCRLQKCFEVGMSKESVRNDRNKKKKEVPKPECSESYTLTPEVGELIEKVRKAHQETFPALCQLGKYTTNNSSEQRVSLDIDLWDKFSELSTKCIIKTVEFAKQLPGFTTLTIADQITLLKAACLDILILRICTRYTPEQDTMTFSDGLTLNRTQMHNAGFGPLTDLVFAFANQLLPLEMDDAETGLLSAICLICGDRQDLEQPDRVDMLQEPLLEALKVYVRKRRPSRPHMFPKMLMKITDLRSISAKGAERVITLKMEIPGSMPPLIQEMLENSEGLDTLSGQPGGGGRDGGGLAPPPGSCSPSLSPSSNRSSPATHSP

As a reminder, the AC50 is the concentration at which the activity in the assay is half-maximal. Turning to `N#CCCC(Br)(C#N)CBr` (configuration not stated), the outcome in [1], in assay [3], in assay [5], in [6], in assay [8] and in assay [9] was inactive. For the same compound, the call in assay [10], in assay [11], in assay [12], in assay [13] and in assay [16] was inactive. In addition, the AC50 in assay [2] was 33.4 µM (active); in assay [4], 49.9 µM (active); in assay [7] it was 62.4 µM (active); in assay [14], 53.6 µM (active); in assay [15] it was 53.9 µM (active); in assay [17], 60.8 µM (active).
On to `CC(C)(COCC1CO1)COCC1CO1` (configuration not stated), for which the call in assay [1], in assay [2], in assay [3], in assay [4], in assay [5] and in assay [6] was inactive. Further, the outcome in assay [7], in assay [8], in assay [18], in assay [10], in assay [11] and in [12] was inactive. Besides, the compound was called inactive in assay [13], in [14], in assay [15], in [16] and in [17].
Take `Nc1nc(N)nc(Cl)n1`: the compound was classed as inactive in assay [1], in assay [3], in assay [4], in assay [5], in assay [19] and in assay [6]. The result in [7], in assay [8], in [18], in assay [20], in assay [9] and in assay [10] was inactive. For the same compound, the result in assay [11], in assay [12], in [13], in [14], in [16] and in assay [17] was inactive.
On to `O=C1c2ccccc2C(=O)C1C(=O)C(c1ccccc1)c1ccc(Cl)cc1` (configuration not stated), for which the outcome in [1], in [4], in assay [7], in [13] and in assay [16] was inactive. Besides, the AC50 in [2] was 8.72 µM (active); in assay [3], 5.27 µM (active); in assay [5], 5.02 µM (active); in [18], 13.1 µM (active); in assay [20], 33.4 µM (active); in assay [10] it was 182 µM (active). Moreover, the AC50 in [11] was 11.9 µM (active); in [12], 54.6 µM (active); in assay [14], 166 µM (active); in [17] it was 20 µM (active).
